The values that follow come from the supplement of paper PMC7724964.

± gives the standard deviation of the averaged measurements.

What all share (assay): phage ELISA signal ratio (GST-PRM binding over GST background); higher = stronger binding of peptide-phage to the PRM
The target in test [1] is T1, BTN1A1 285-479 SPRY (domain begin residue: 285, domain end residue: 479), Q13410.
T1 chain: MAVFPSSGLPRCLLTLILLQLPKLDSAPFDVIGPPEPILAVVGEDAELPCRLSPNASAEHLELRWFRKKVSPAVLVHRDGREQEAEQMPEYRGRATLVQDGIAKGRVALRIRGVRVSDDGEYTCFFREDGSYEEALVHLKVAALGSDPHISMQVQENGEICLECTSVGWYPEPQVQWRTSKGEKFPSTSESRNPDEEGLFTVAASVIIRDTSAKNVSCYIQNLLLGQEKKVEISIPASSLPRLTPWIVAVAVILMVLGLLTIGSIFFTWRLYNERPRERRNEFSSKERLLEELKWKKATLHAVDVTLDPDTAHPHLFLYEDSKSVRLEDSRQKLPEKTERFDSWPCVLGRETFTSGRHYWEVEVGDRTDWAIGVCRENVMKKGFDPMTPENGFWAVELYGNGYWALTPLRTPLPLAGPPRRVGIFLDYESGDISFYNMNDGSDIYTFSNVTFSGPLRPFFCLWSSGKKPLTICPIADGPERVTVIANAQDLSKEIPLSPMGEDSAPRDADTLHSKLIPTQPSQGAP
On the procedure: (§1)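 Phage-displayed random hexadecapeptides (Cys-free, flanked by invariant Gly linkers, fused to the M13 P8 major coat protein) were selected over 5 rounds against GST-fused human PRM domains. Individual clones from rounds 4-5 were tested by phage ELISA, and positive clones binding the target but not GST were sequenced. Values are the ELISA signal ratio of target over background (GST); the background signal is given separately.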

Test [2] deals with T2, ARFGEF2 639-829 Sec7 (domain begin residue: 639, domain end residue: 829), Q9Y6D5.
T2 chain: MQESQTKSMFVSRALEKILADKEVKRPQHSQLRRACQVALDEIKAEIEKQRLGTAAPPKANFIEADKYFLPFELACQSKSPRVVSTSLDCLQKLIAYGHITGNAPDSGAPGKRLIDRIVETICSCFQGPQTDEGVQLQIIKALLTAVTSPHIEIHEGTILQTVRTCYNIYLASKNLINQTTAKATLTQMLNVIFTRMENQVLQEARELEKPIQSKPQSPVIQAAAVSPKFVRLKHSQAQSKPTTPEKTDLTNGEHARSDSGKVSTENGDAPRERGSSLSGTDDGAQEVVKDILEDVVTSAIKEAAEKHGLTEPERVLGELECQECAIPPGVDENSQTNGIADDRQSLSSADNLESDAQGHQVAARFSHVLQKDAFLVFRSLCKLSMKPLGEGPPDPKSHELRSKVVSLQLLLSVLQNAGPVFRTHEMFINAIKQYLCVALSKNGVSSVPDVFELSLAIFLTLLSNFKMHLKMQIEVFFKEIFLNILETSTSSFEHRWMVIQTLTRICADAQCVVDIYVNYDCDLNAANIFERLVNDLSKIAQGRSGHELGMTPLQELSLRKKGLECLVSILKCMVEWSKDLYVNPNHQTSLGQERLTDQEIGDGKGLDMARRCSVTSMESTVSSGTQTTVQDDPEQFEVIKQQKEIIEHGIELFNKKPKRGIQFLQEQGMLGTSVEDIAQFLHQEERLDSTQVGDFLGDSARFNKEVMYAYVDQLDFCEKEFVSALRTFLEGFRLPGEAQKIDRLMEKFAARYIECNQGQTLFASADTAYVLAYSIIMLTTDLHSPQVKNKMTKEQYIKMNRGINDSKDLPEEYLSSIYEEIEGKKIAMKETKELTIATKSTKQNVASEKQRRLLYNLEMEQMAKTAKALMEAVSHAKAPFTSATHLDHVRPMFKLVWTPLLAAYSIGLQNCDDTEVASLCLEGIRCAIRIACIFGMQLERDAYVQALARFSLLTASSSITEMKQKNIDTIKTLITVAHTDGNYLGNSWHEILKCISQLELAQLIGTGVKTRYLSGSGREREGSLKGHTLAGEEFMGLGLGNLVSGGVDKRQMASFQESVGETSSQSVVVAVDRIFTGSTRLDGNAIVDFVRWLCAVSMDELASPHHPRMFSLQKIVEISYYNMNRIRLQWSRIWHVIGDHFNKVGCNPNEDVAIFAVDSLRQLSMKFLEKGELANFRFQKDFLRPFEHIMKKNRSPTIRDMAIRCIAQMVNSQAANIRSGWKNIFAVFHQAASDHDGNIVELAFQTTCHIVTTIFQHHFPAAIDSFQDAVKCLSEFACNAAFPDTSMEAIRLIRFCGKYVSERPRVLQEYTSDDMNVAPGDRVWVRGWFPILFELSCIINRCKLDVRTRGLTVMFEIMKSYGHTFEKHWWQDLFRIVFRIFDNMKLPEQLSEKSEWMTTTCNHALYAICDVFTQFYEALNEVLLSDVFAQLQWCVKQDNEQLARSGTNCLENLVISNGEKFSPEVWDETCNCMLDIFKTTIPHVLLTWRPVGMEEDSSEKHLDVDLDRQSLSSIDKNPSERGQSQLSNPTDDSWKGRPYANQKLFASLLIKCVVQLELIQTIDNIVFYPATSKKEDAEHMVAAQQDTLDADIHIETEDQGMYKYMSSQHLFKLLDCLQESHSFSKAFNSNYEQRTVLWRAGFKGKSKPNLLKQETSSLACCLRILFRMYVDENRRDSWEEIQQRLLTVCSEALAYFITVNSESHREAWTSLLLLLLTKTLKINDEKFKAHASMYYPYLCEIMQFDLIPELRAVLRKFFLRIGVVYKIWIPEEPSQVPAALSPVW
On the procedure: as §1

In test [3] the target is T3, ARID4A 568-634 Tudor-knot (domain begin residue: 568, domain end residue: 634), P29374.
T3 chain: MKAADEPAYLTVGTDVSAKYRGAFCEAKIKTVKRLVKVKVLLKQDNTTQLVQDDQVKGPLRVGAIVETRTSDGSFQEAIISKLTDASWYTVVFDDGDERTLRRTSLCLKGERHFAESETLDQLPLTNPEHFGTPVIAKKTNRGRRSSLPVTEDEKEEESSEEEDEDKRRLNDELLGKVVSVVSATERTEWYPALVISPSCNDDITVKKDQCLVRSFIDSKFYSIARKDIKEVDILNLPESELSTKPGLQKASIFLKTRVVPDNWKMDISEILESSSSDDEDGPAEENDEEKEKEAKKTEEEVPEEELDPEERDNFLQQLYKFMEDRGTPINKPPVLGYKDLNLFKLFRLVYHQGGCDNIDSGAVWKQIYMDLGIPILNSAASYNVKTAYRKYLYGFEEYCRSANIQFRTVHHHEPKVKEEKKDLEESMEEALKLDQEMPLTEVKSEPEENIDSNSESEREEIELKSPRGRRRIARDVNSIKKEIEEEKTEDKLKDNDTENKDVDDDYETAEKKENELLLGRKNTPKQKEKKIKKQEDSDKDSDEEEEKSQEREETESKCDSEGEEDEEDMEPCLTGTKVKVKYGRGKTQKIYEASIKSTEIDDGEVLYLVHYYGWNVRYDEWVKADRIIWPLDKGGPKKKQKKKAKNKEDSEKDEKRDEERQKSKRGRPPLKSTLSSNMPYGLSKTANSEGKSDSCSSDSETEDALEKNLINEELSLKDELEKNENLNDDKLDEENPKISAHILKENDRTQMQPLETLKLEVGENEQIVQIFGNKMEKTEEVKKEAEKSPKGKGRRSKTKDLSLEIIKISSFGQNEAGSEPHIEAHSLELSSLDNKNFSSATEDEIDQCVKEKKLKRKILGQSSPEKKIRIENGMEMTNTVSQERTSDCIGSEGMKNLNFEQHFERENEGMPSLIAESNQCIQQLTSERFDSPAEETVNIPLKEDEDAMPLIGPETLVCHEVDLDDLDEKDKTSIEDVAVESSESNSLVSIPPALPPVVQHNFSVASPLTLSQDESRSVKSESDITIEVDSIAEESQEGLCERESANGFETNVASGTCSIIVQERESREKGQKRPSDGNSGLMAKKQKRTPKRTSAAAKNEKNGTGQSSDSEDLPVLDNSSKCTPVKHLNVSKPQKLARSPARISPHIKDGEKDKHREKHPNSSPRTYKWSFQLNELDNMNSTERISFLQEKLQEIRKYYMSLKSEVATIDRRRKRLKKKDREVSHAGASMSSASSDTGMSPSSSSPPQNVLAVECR
On the procedure:
as §1

Test [4] addresses KMT2C 1055-1137 PHD (domain begin residue: 1055, domain end residue: 1137). On the procedure:
as §1

The target of test [5] is T4, ALDOA 1-364 Glycolytic (domain begin residue: 1, domain end residue: 364), P04075.
T4 chain: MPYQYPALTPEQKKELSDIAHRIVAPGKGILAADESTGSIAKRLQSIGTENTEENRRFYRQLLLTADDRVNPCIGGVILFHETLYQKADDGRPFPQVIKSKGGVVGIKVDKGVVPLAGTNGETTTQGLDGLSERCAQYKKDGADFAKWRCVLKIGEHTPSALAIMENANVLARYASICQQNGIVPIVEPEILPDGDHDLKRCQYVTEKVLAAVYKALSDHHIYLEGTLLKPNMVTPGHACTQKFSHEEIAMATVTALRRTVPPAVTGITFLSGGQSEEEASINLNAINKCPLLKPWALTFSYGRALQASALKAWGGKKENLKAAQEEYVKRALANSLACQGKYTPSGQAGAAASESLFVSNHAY
On the procedure: as §1

For the molecule GGIDWQGVYMKHFEMT, in test [1], the “phage ELISA signal ratio” value was 20.6.

In the case of LTREHVQWDGVMHWIM, the “phage ELISA signal ratio” value in test [2] is 16.4.

FDFWQAREYHMLNMMA: the “phage ELISA signal ratio” value in test [1] is 10.3.

As for VDGWWIARSEHLMQMA, in test [1], the “phage ELISA signal ratio” value is 11.9.

With HFIELMYDAPEMHMPW, the “phage ELISA signal ratio” value in test [3] is 5.33 ± 1.7; in test [4], 6.76.

For the molecule RDPHWQHKQQMQIVLM, the “phage ELISA signal ratio” value in test [1] stood at 11.1.

For WVYENGEWEWTFPPSA, the “phage ELISA signal ratio” value in test [5] was determined as 17.8.
